We go through 2 molecules from PubChem BioAssay AID2284324 (EPA ToxCast).

Inconclusive results are not listed. The source made the active and inactive calls. How the source made its calls: active means hit-call score of the fitted dose curve at least 0.9, where 1 is the maximum; inconclusive means response in the unintended direction; inactive means score below 0.9.

In the test the test system is Japanese medaka Glucocorticoid Receptor (GR), gene 101170451. The test is described as follows: ATG_jmGR_EcoTox2: Attagene TRANS-FACTORIAL EcoTox-2 HepG2 Assay for Japanese medaka Glucocorticoid Receptor (GR). Here is the method:
ATG_EcoTox2 is a cell-based, multiplexed assay created by modifying the existing Attagene TRANS-FACTORIAL system to include a panel of nuclear receptors from some or all the following species: human (Homo sapiens), african clawed frog (Xenopus laevis), rainbow trout (Oncorhynchus mykiss), japanese medaka (Oryzias latipes), and zebrafish (Danio rerio). The ECOTOX2-FACTORIAL format uses HepG2, a human liver cell line, with measurements taken at 24 hours after chemical dosing in a 24-well plate. ATG_jmGR_EcoTox2 is one of 29 assay components calculated in the ATG_EcoTox2 assay. It is designed to make measurements of mRNA induction, a form of inducible reporter, as detected with fluorescence intensity signals by Reverse transcription polymerase chain reaction (RT-PCR) and Capillary electrophoresis technology.The assay endpoint ATG_jmGR_EcoTox2 was analyzed in the positive analysis fitting direction relative to DMSO as the negative control and baseline of activity. Using a type of inducible reporter, measures of mRNA for gain-of-signal activity can be used to understand the reporter gene at the transcription factor-level as they relate to the gene for glucocorticoid receptor. Furthermore, this assay endpoint can be referred to as a primary readout, because this assay has produced multiple assay endpoints where this one serves a reporter gene function. […]

Regarding `O=P(Oc1ccccc1)(Oc1ccccc1)Oc1ccccc1`, the result was inactive.
Under `CCCCOCN(C(=O)CCl)c1c(CC)cccc1CC` stands “inactive”.
